Source: PubChem BioAssay
A selection: hits, their analogues and other compounds. The true share with any hit is near 3.4%.
ADAM17 inh = ADAM17 inhibition, QFRET primary screen | P78536 | recombinant ADAM17, EDANS/DABCYL FRET peptide cleavage | inhibition, % at 6.95 µM | hit rate 0.83% among 370,000 | AID 720648;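 active means inhibition above the mean of compounds lying between control limits plus 3 SD, set per campaign, cut at about 8.5% in these data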;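 further: 0% = DMSO-only wells as the low control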
Target sequence (P78536 215-824 limits assumed): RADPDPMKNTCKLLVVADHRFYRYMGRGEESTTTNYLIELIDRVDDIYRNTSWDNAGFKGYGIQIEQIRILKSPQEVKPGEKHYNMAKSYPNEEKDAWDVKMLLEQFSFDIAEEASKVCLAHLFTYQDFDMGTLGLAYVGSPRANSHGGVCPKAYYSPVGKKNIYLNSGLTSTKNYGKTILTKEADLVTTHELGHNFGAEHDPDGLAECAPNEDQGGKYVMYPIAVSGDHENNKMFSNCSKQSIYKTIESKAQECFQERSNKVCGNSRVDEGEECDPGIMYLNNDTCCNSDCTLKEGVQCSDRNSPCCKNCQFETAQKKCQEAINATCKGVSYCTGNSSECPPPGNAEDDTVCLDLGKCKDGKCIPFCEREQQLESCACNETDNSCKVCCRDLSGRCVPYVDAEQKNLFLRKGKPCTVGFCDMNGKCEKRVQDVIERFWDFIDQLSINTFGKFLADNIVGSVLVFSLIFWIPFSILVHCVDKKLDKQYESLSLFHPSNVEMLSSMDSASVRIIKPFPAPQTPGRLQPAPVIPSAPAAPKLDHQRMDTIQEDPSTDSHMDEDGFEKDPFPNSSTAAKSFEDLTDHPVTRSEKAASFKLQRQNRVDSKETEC
proKLK7 act = activators of human kallikrein-7 zymogen; P49862; purified proKLK7, EDANS-DABCYL substrate fluorescence; 100% is mature enzyme control, 0% vehicle; activation, % at 7 µM; hit rate 0.9% among 370,000;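 active means activation above the mean of all tested compounds plus 3 SD, computed per campaign excluding outliers beyond control limits, cut at about 13% in these data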
sPLA2-III inh = Inhibits HGIII-sPLA2 liposome hydrolysis, primary screen. QFRET BODIPY PC-A2 liposome hydrolysis, fluorescence. Q9NZ20. inhibition, % at 12.2 µM. hit rate 0.56% among 370,000;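 active means inhibition above mean plus 3 SD of compounds lying within the high and low control bounds, cut at about 19% in these data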;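 further: 0% = median of test compound wells and 100% = no enzyme DMSO wells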
PLCg1 inh = inhibitors of human phospholipase C gamma1. purified PLC-gamma1, fluorogenic substrate, fluorescence. hit rate 0.84% among 370,000. inhibition, % at 12.2 µM. AID 720700. P19174; in the data active means inhibition above about 9.5%
ADAM10 inh = ADAM10 inhibition, QFRET primary screen; AID 720582; O14672; hit rate 0.62% among 370,000; inhibition, % at 7 µM; recombinant ADAM10, EDANS/DABCYL FRET peptide cleavage, 3 h;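 active means inhibition above a per-campaign cutoff equal to the mean of compounds falling between control-based bounds plus 3 SD, cut at about 20% in these data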;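 further: 0% = DMSO wells while the 100% control is not disclosed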
PLC-beta3 inh = blocks human PLC-beta3 enzyme activity; Q01970; Purified PLC-beta3, fluorogenic substrate, fluorescence; inhibition, % at 12.2 µM; hit rate 0.18% among 370,000; in the data active means inhibition above about 11%;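 further: 0% = median of compound wells on plate and 100% = full blocker control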
ADAM10 confirm = human ADAM10 inhibition, confirmation. shares compounds with ADAM10 inh. ADAM10 QFRET peptide cleavage, EDANS fluorescence. inhibition, % at 6.95 µM. hit rate 1% among 2,100. AID 743208;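 active means inhibition above about 20% chosen separately for each screening run, limit read from the data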;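 further: 0% = DMSO wells and 100% = marimastat wells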
ADAM17 counter = ADAM17 inhibition, counter-screen for ADAM10 exosite hits; ADAM17 QFRET peptide cleavage, EDANS fluorescence; hit rate 0.5% among 2,100; inhibition, % at 6.95 µM; shares compounds with ADAM10 inh; AID 743214;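 active means mean triplicate inhibition above the solvent-only control wells' mean plus 3 SD, cut at about 12% in these data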;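 further: 0% = DMSO wells and 100% = marimastat wells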
ADAM10 counter = ADAM10 inhibition, counter-screen for ADAM17 exosite hits. AID 743256. shares compounds with ADAM17 inh. inhibition, % at 6.95 µM. recombinant ADAM10, EDANS/DABCYL FRET peptide cleavage, 3 h. hit rate 47% among 2,900;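 active means mean inhibition over the triplicate runs exceeds the activity threshold set in the earlier primary screen, cut at about 20% in these data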;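 further: 0% = DMSO wells and 100% = marimastat wells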
ADAM17 confirm = confirmation of inhibitors of human ADAM17. shares compounds with ADAM17 inh. recombinant ADAM17, EDANS/DABCYL QFRET peptide cleavage. inhibition, % at 6.95 µM. hit rate 65% among 2,900. AID 743257;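 active means mean inhibition across replicates above the hit cutoff set in the primary screen, cut at about 8.5% in these data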;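 further: 0% = DMSO wells and 100% = marimastat wells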
Numbers without * were called inactive; i = inactive; . = not tested or not shown.

SMILES	ADAM17 inh	proKLK7 act	sPLA2-III inh	PLCg1 inh	ADAM10 inh	PLC-beta3 inh	ADAM10 confirm	ADAM17 counter	ADAM10 counter	ADAM17 confirm
O=C(C(=Cc1ccccc1)c1ccccc1)c1ccccc1	3	0	-6	3	16	3	.	.	.	.
Oc1ccc2ccccc2c1CN1CCOCC1	-27	-2	1	-8	-81	-16	.	.	.	.
O=C(Nc1ccc(N2CCCC2)cc1)c1ccc(Br)cc1	-7	-1	15	-8	25*	-10	1	1	.	.
CCOC(=O)c1c(C)[nH]c(C)c1C(=O)COC(=O)c1cccc(C)c1O	9.3*	1	-12	0	20*	-9	6	1	7	8
CC(C)(C)N1Cc2nnn(CC3CCCCC3)c2-c2ccccc2S1(=O)=O	4	0	-2	1	11	4	.	.	.	.
Cc1cc(C)n2c(nc3ccccc32)c1C(=O)NN	-114	-1	-6	i	-347	i	.	.	.	.
O=C(NC1=N[C@@]2(C=C3CCCCC3n3c(=O)n(-c4ccccc4)c(=O)n32)CN1Cc1ccccc1)c1ccccc1 (some centres not stated)	2	0	-13	-7	9	-12	.	.	.	.
Cc1ccc(S(=O)(=O)N(C)c2ccc(OCC(=O)Nc3nc4ccccc4s3)cc2)cc1	18*	0	-27	5	29*	4	10	3	23*	16*
O=c1[nH]c2cc(O)ccc2c2ccccc12	-52	-19	-2	-402	-167	i	.	.	.	.
Cc1cc(C(=O)COC(=O)CC2Sc3ccccc3NC2=O)c(C)n1-c1ccccc1 (configuration not stated)	18*	0	-9	5	28*	-6	10	1	21*	12*
O=C(Nc1ccc(OCC(F)(F)C(F)F)c(C(F)(F)F)c1)c1ccccc1	7	1	-8	-4	24*	0	3	0	.	.
Cc1ccc2c(c1)-n1c(nc3cc(C)ccc3c1=O)C(Cc1ccccc1)NC2=O (configuration not stated)	17*	1	0	9	21*	5	6	2	7	6
Cc1ccc(Nc2nc(N)nc(CSc3nc4ccccc4s3)n2)cc1	13*	0	-50	4	29*	-3	11	4	43*	25*
C[C@H](CO)N1C[C@H](C)[C@@H](CN(C)S(=O)(=O)c2ccccc2)Oc2ccc(NC(=O)Nc3ccc(C(F)(F)F)cc3)cc2C1=O	8.8*	1	-48	2	33*	1	9	2	40*	24*
COc1ccc(NC(=O)Nc2ccc3c(c2)C(=O)N([C@H](C)CO)C[C@H](C)[C@@H](CN(C)C(=O)Nc2ccc(C(F)(F)F)cc2)O3)cc1	16*	1	-9	6	32*	6	5	0	21*	12*
O=C(NCc1ccccc1)C(c1ccco1)N1CCN(CCN2CCOCC2)CC1 (configuration not stated)	-3	0	13	-3	-11	-5	.	.	.	.
O=C(c1ccc(COc2ccc(Cl)cc2)o1)N1N=C(C(F)F)CC1(O)C(F)F (configuration not stated)	13*	0	-15	-32	34*	-48	2	1	13	8
COC(=O)[C@@]12CCCCC=C1N(CCc1ccc(Cl)cc1)C(=O)[C@H]2CC(=O)NCC1CCCCC1	1	0	-6	4	5	2	.	.	.	.
CC1(c2ccc3c(c2)OCO3)NC(=O)N(CC(=O)Nc2ccccc2)C1=O (configuration not stated)	-3	0	-5	5	-6	-9	.	.	.	.
CC1CCc2[nH]c3ccc(C(=O)O)cc3c2C1 (configuration not stated)	-2	1	1	-3	0	-11	.	.	.	.
Oc1c(C(c2ccc(Cl)cc2)N2CCCC2)cc(Cl)c2cccnc12 (configuration not stated)	8	0	18	-11	14	-21	.	.	.	.
O=C(CSc1ccc2ccccc2c1Br)Nc1cccc(S(=O)(=O)NC2=NCCCCC2)c1	14*	0	-26	6	35*	-2	5	2	28*	20*
CCOC(=O)c1cc(-c2ccc(Cl)cc2)nc2c1c(C)nn2CCC#N	-6	-5	-1	-37	-36	-52	.	.	.	.
N#CCC[C@H]1CC[C@]2(CCCN(C(=O)C3CCCCC3)C2)O1	3	0	10	2	2	1	.	.	.	.
COc1cccc(/C=C2\CC3(OC(=O)c4ccc(Cl)cc4)CCCN2C3)c1 (configuration not stated)	5	0	-13	1	9	-3	.	.	.	.
NC(c1csc(NC(=O)Nc2cccc(Cl)c2)n1)C1CCCCC1 (configuration not stated)	1	0	3	6	2	3	.	.	.	.
CCCCc1ccc(NC(=O)CN(C)CC(=O)Nc2ccccc2Cl)cc1	16*	0	-15	8	34*	-40	2	1	20*	9.6*
COc1ccc(N2CCC(CNC(=S)Nc3cccc(OC)c3)C2)cc1 (configuration not stated)	8.8*	0	15	-7	20*	-7	3	1	11	11*
